Laboratory results: PubChem BioAssay (NCI)
The panel holds about 79,000 compounds, 15% with a hit somewhere; the sample as a whole holds those more often. Cut-off read from the data, not from the text of the source: active = growth inhibition above about 70%; inactive = the rest.

What was measured:
[1] = NCI Yeast Anticancer Drug Screen. Data for the rad50 strain (AID 155);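 note: 0% = growth of vehicle-only cultures of the same strain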; conditions: S. cerevisiae rad50 strain growth inhibition; at 50.0 µM; stronger effect = higher value
Summary of the method: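 Relative growth inhibition (compound vs vehicle) was measured in yeast with a defined repair-gene alteration.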

[2] = NCI Yeast Anticancer Drug Screen. Data for the mec2-1 strain (AID 157); conditions: S. cerevisiae mec2-1 strain, at 50.0 µM, stronger effect = higher value
Summary of the method: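 Using mec2-1 yeast: add compound, measure growth, express inhibition versus vehicle-treated cultures.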

[3] = NCI Yeast Anticancer Drug Screen. Data for the sgs1 mgt1 strain (AID 161);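 note: 0% = growth of cultures given vehicle only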; conditions: S. cerevisiae sgs1 mgt1 strain, at 50.0 µM, stronger effect = higher value
Summary of the method: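 Percent growth inhibition was derived by comparing compound-exposed mutant yeast with vehicle-exposed cultures. The strain carries alterations in DNA damage repair.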

[4] = NCI Yeast Anticancer Drug Screen. Data for the cln2 rad14 strain (AID 165);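 note: 0% = growth equal to vehicle treated cultures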; conditions: S. cerevisiae cln2 rad14 strain, at 50.0 µM, stronger effect = higher value
Summary of the method: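 Yeast strain cln2 rad14, bearing defects in cell cycle control and DNA repair, serves as the test system; values reflect growth inhibition compared with vehicle.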

[5] = NCI Yeast Anticancer Drug Screen. Data for the bub3 strain (AID 167); conditions: S. cerevisiae bub3 mutant strain, at 50.0 µM, stronger effect = higher value
Summary of the method: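 Screening used yeast with an engineered genetic alteration affecting cell cycle control. Compound-exposed cultures were compared with vehicle cultures, and reduced growth was taken as inhibition.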

[6] = NCI Yeast Anticancer Drug Screen. Data for the mlh1 rad18 strain (AID 175); conditions: S. cerevisiae mlh1 rad18 strain growth inhibition; at 50.0 µM; stronger effect = higher value
Summary of the method: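 Steps: expose repair-defective yeast to compound; measure growth; express inhibition against vehicle-treated controls.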

Measured: growth inhibition

O=C(c1ccccc1)[n+]1ccc2ccccc2c1
inactive: [1] -19.1% | [2] -21.2% | [3] -4.35% | [4] 0.45% | [5] -6.25% | [6] -13.1%

CC(=O)CC(=O)N1CCCCCC1
inactive: [1] -0.65% | [2] -16.9% | [3] 0.5% | [4] 11.8% | [5] -13.3% | [6] 25.1%

CCC(=O)c1ccc2ccccc2c1
inactive: [1] 5.1% | [2] 3.75% | [3] -0.65% | [4] -10.1% | [5] -2.1% | [6] -0.55%

NC1CC1
inactive: [1] -8.4% | [2] -1.1% | [3] -4.6% | [4] -9.95% | [5] 11.6% | [6] -22.9%

CC(CS(=O)(=O)Cc1ccccc1)C(N)=O (stereo unspecified)
inactive: [1] -4.8% | [2] 38.1% | [3] 14.3% | [4] 30.1% | [5] -9.95% | [6] -17.1%

C/C(=N\NC(=O)CCCCC(=O)N/N=C(\C)c1ccc(C)cc1)c1ccc(C)cc1
inactive: [1] -3.65% | [2] -11.3% | [3] 10.4% | [4] -45.7% | [5] -1.9% | [6] -2.7%

[N-]=[N+]=NC[C@H]1OCO[C@H](CN=[N+]=[N-])[C@@H](OCCOCCCl)[C@@H]1OCCOCCCl
inactive: [1] -13.1% | [2] -23.4% | [3] -10.6% | [4] -21.1% | [5] -28.8% | [6] -15.8%

Cc1cccc(C)c1NC(=O)Nc1cccc(C(F)(F)F)c1
inactive: [1] -16.4% | [2] -29.4% | [3] -14.7% | [4] -22.4% | [5] -8.25% | [6] -17.8%

c1ccc(-c2ccc(-c3nnc(-c4ccc(-c5ccccc5)cc4)o3)cc2)cc1
inactive: [1] -0.95% | [2] -10.4% | [3] 2.7% | [4] -35.6% | [5] -2.6% | [6] -3.1%

Cc1cccc(NC(=O)/C=C/c2ccc(N(CCC#N)CCC#N)cc2C)c1
inactive: [1] 9.15% | [2] 7.25% | [3] -6% | [4] 6.6% | [5] 40.4% | [6] 19.9%

O=C1CCCCC1CN1CCCC1 (stereo unspecified)
inactive: [1] -10.4% | [2] -12% | [3] -33.6% | [4] 21.4% | [5] -42.5% | [6] -22.6%

O=C1c2cccc3cccc(c23)C1(O)S(=O)(=O)O (stereo unspecified)
inactive: [1] 4.6% | [2] -2.1% | [3] 0.85% | [4] -13.8% | [5] 21.5% | [6] 6.95%

Cc1ccc2c(ccc3nnc(C)n32)c1
inactive: [1] 9.15% | [2] 4.05% | [3] 4.65% | [4] -2.95% | [5] 2.75% | [6] 10.8%

CCC1(CC)C(=O)OC(=O)C1(CC)CC
inactive: [1] -6.05% | [2] 6.7% | [3] 2.8% | [4] -8.2% | [5] -10.9% | [6] -10.4%

Nc1nc2nc(C(=O)O)c(=S)[nH]c2c(=O)[nH]1
inactive: [1] 11.1% | [2] 3.8% | [3] 1.9% | [4] -10.9% | [5] 7.6% | [6] -8.25%

Cc1ccc(S(=O)(=O)C2(NC(=O)c3ccc(Cl)cc3)CC2)cc1
inactive: [1] 10.6% | [2] 15.5% | [3] -6.9% | [4] 5.4% | [5] -11.5% | [6] -2.4%

N#Cc1c(F)cccc1N1CCSCC1
inactive: [1] 3.5% | [2] -17.8% | [3] 14.3% | [4] 25.4% | [5] 11.5% | [6] -0.55%

COc1ccc(CCn2nccc2C)cc1
inactive: [1] -60.9% | [2] -4% | [3] -4.3% | [4] -17.9% | [5] -9.4% | [6] -18.4%

NC(=O)c1csc(C2OC3COP(=O)(O)OC3C2O)n1 (stereo unspecified)
inactive: [1] -21.1% | [2] -26.2% | [3] -38.6% | [4] -5.65% | [5] -29.1% | [6] -28.9%

O=C(Nc1ccc(C2=NCCN2)cc1)c1ccc(C(=O)Nc2ccc(C3=NCCN3)cc2)cc1
inactive: [1] -3.1% | [2] 7.45% | [3] 0.95% | [4] 2% | [5] 9.4% | [6] -19.6%

O/N=C1/C(=C/c2ccc(Br)cc2)CCCC1C(NO)c1ccc(Br)cc1 (stereo unspecified)
inactive: [1] 0.9% | [2] -9.8% | [3] -27.4% | [4] 24.2% | [5] 0.45% | [6] -12.9%

CC/C(=N\NC(=O)c1ccncc1)c1ccc(Cl)cc1
inactive: [1] 1.1% | [2] 9.05% | [3] -3.15% | [4] 17.9% | [5] 2.9% | [6] -1.95%

COC(=O)C(N)C(C)(C)S (stereo unspecified)
inactive: [1] -9.9% | [2] -2.75% | [3] -3.65% | [4] -10% | [5] 6.85% | [6] 2.5%

CC(C)=CCC(C)c1ccccn1 (stereo unspecified)
inactive: [1] -2.45% | [2] 5.5% | [3] 10.3% | [4] -12.8% | [5] 10.9% | [6] -4.2%

CN(c1ccccc1)c1ccc([N+](=O)[O-])cc1[N+](=O)[O-]
inactive: [1] 7.4% | [2] -1.3% | [3] -8% | [4] 3.25% | [5] 0.8% | [6] -11.9%

COC1OC(C(=O)O)C(O)C(O)C1O (stereo unspecified)
inactive: [1] 6.75% | [2] -21.1% | [3] -2.6% | [4] -4% | [5] -17.6% | [6] 8.3%

CCOC(=O)CC1(C)SCCN1C(N)=O (stereo unspecified)
inactive: [1] 2.25% | [2] 4.35% | [3] -5.85% | [4] -26.3% | [5] 4% | [6] -10.2%

CC(C)(C)c1cc2ccc(C(N)=O)cc2c(=O)[nH]1
inactive: [1] -23.7% | [2] -29.8% | [3] -1.65% | [4] 1.2% | [5] -8.8% | [6] -4.95%

CC(C)NC(=O)OCc1c(COC(=O)NC(C)C)c(S(=O)c2ccccc2)n2c1CCC2 (stereo unspecified)
inactive: [1] 12.6% | [2] 5.3% | [3] 9.05% | [4] -27.1% | [5] 18.6% | [6] -6.4%

O=C(COc1ccc(Cl)cc1Cl)Nc1ccc2ccccc2c1
inactive: [1] 49.4% | [2] 46% | [3] 59.4% | [4] 18.9% | [5] 54.5% | [6] 36.7%

CCOC(=O)c1nc2c([nH]1)c(=O)n(C)c(=O)n2C
inactive: [1] 28.8% | [2] 10.7% | [3] 2.3% | [4] 30.1% | [5] 9.8% | [6] 1.4%

O=C1c2ccccc2C(=O)c2c1cccc2S(=O)(=O)Nc1ccccc1
inactive: [1] -1.45% | [2] 8.85% | [3] 11.2% | [4] -30.1% | [5] 20.1% | [6] -3.6%

O=C(COc1cccc(Cl)c1)Nc1ccc(Cl)cc1
inactive: [1] -0.5% | [2] -26.7% | [3] -18.9% | [4] -13.8% | [5] 17.4% | [6] 4.3%

c1ccc(OCCCCN2CCNCC2)cc1
inactive: [1] 1.85% | [2] -14.3% | [3] 14.3% | [4] -10.1% | [5] 8.3% | [6] -10.2%

Clc1ccccc1N=Cc1ccc(C=Nc2ccccc2Cl)cc1
inactive: [1] 26.9% | [2] 23.8% | [3] 34% | [4] 3.3% | [5] 38.5% | [6] 25.9%

O=C1c2cccc3c([N+](=O)[O-])ccc(c23)C(=O)N1CCc1ccccn1
inactive: [1] 24.9% | [2] 19.2% | [3] 45.5% | [4] 1.95% | [5] 17.9% | [6] 26.6%

Clc1ccc(-c2cc(-c3cc(-c4ccc(Cl)cc4Cl)n[nH]3)[nH]n2)c(Cl)c1
inactive: [1] 14.2% | [2] 1.75% | [3] -5.3% | [4] 20.6% | [5] 9.9% | [6] 8.55%

CSc1ccccc1N.[Cl][Cu][Cl]
inactive: [1] 28.8% | [2] 19.4% | [3] -2% | [4] 14.8% | [5] 28.1% | [6] 28.4%

Cc1c(Br)[n+](=O)c2ccccc2n1[O-]
inactive: [1] 1.6% | [2] 6.45% | [3] 17.4% | [4] 14.2% | [5] 11.9% | [6] 21.9%

O=[N+]([O-])c1ccc(C2=NOC3COC4C=CC=CC4OCC23)cc1 (stereo unspecified)
inactive: [1] -3.4% | [2] -29.7% | [3] 11.1% | [4] -2.55% | [5] 5.95% | [6] -7.5%

CCCc1cc(=O)oc2c3c(c4c(c12)OC(C)(C)CC4)O[C@H](C)C(C)[C@@H]3O (stereo partly specified)
inactive: [1] 9.9% | [2] 7.45% | [3] 22.1% | [4] -11.3% | [5] 2.85% | [6] -10.6%
